Screening data deposited in PubChem by National Center for Advancing Translational Sciences (NCATS).
An excerpt weighted towards active compounds, which were near 18% of everything screened.
DT40 TDP1 CPT = DT40-hTDP1 cell growth loss with CPT; chicken DT40 Tdp1-/-;hTDP1 cells + 20 nM CPT, ATP luminescence, 48 h; Potency, µM (titrated, usually from 46.2 µM), for the others: top-dose activity change, negative = growth inhibition, most hits filed as inhibitors; 12% of 420,000 active; AID 686979; note: nearly all actives have a fitted effect of over 55% in size
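Chicken DT40 Tdp1-/- cells complemented with human TDP1, 400 cells/well, exposed to compounds plus 20 nM camptothecin for at least 48 h at 37 C; viability read as ATP content by CellTiter-Glo luminescence.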
TDP1 block = inhibitors of human tyrosyl-DNA phosphodiesterase TDP1. recombinant TDP1, AlphaScreen DNA substrate cleavage. Potency, µM (top dose mostly 130 µM), for the others: at the highest dose activity change, negative = inhibition, most hits filed as inhibitors. 0.28% of 350,000 active; note: nearly all actives have a fitted effect of over 40% in size
Target sequence (Q9NUW8 whole entry, looked up): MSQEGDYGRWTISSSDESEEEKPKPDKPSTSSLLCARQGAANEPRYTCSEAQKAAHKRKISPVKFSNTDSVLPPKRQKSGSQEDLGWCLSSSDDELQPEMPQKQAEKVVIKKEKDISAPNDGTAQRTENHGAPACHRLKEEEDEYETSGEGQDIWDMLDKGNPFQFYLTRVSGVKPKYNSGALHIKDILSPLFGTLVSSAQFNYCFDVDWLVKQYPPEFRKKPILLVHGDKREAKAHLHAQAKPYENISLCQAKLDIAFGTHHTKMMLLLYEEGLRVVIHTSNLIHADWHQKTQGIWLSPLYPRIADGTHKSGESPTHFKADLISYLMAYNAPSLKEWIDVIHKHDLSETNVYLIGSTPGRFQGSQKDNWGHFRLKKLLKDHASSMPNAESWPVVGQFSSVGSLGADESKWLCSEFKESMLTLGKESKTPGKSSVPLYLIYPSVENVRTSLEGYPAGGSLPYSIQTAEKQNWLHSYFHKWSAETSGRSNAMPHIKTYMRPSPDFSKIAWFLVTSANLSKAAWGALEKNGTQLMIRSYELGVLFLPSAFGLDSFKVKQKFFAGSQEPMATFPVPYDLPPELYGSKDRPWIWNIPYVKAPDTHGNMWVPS
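Recombinant human Tdp1 (E. coli-expressed, 1 nM final) preincubated with compounds 15 min at room temperature, then 5'-biotin/3'-phosphotyrosine-FITC DNA substrate (15 nM final) added for 5 min. AlphaScreen beads (10 ug/ml final) added 10 min; cleavage lowers signal.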
KAT2A inh = blocks human GCN5L2 histone acetyltransferase; Q92830; GCN5L2 HAT assay, ThioGlo1 CoA-SH fluorescence; Potency, µM (top dose mostly 58.9 µM), for the others: at the top dose activity change, negative = inhibition, most hits filed as inhibitors; 0.21% of 390,000 active
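ThioGlo1-coupled HAT assay: 20nM GCN5L2, 70uM acetyl-CoA, 75uM H3(1-25) peptide, pH 7.5. Fluorescence read at 340/540nm at start and after 20 min at room temperature.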
VDR inh = blocks the human vitamin D receptor; P11473; 0.93% of 400,000 active; Potency, µM, inactives show max response, negative = inhibition, hits mostly inhibitors; AID 504847; VDR-SRC2-3 peptide fluorescence polarization, 2 h
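After 23 nl compound addition and a short centrifugation, plates sat for 2 hours at ambient temperature; polarization of fluorescence then indicated loss of VDR binding to peptide SRC2-3.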
PLK1 PBD inh = inhibitors of human PLK1 polo-box domain binding; P53350; 2.8% of 360,000 active; Plk1 PBD binding of FITC phosphopeptide, fluorescence polarization; Potency, µM, without a hit: max response, negative = inhibition, hits mostly inhibitors; note: series mostly up to about 57 µM; nearly all actives have a fitted effect of over 65% in size
TDP1 cell noCPT = qHTS for Inhibitors of human tyrosyl-DNA phosphodiesterase 1 (TDP1): qHTS in cells in absence of CPT; Potency, µM (highest dose often 46.2 µM), inactives show at the top dose activity change, negative = growth inhibition, usual class: inhibitors; DT40 Tdp1-/- hTDP1 cells, no CPT, ATP luminescence, 48 h; AID 686978, 2013; 15% of 420,000 active; note: nearly all actives have a fitted effect of over 55% in size
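Growth of hTDP1-complemented DT40 Tdp1-knockout cells is measured by ATP luminescence after at least 48 hr compound exposure at 37 °C, with DMSO substituting for the 20 nM CPT used in the parallel screen.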
* marks the source's active call; other numbers are inactive results; ? = inconclusive; / = no result given. Calls come from the whole dose curve; as a rule, active = well fitted curve in the direction sought with a large enough effect; inconclusive = small, poorly fitted or top-dose-only effect, or another doubt; inactive = no such curve, though single readings can be large; an effect the other way counts as inactive or inconclusive. % is set by controls: 0 for no effect and ±100 for the full control effect; potency is the fitted concentration of half-maximal effect.

SMILES | DT40 TDP1 CPT | TDP1 block | KAT2A inh | VDR inh | PLK1 PBD inh | TDP1 cell noCPT
CCc1ccc(CNC(=O)c2nn(C)c3c2CS(=O)(=O)c2ccccc2-3)cc1 | ? | 0% | -8% | 1% | -12% | ?
CCCn1c(-c2cccc([N+](=O)[O-])c2)nc2c1c(=O)[nH]c(=O)n2Cc1ccccc1 | 21µM* | 3% | -4% | -7% | -5% | 16µM*
C[C@H](NC(=O)c1ccc(Cl)cc1)C(=O)NNC(=O)c1cccs1 | -6% | 0% | 3% | 6% | 0% | 19%
CCCOC(=O)C1=C(C)NC(=O)NC1c1ccc(Br)s1 (configuration not stated) | ? | 1% | -12% | -7% | 24µM* | ?
Cc1ccc(Cn2c(SCC(=O)C(C)(C)C)nc3ccsc3c2=O)cc1 | 21µM* | -8% | 0% | 2% | / | 15µM*
O=C(CSc1ccc2nnc(CCNS(=O)(=O)c3ccccc3)n2n1)Nc1nc2ccccc2s1 | ? | 1% | -5% | -14% | -21% | ?
CCCNC(=O)C1(C)CCCN(Cc2csc3ccccc23)C1 (configuration not stated) | ? | / | / | / | -7% | ?
COCc1ccc2oc(C(=O)O)cc2c1 | 12µM* | 0% | 0% | -15% | 3.4µM* | 23µM*
O=S1(=O)N[C@@H](Cc2ccccc2)COc2cc(N3CCC[C@@H]3CO)ccc21 | ? | / | / | / | -3% | 16µM*
CCn1c(O)c(C=Nc2ccccc2)n(-c2ccccc2)c1=S | 6.5µM* | 5% | 1% | -8% | ? | 5.8µM*
COc1ccc(NC(=O)CSc2c3c(nc4ccccc24)CCCC3)c(OC)c1 | 21µM* | 3% | -7% | ? | -23% | 18µM*
CC1(C)OC(=O)C2=C(C[C@@H](C3CCCCC3)O[C@H]2c2ccccc2)O1 | ? | / | / | / | -9% | 16µM*
CN(C)CCCn1cc(C2=C(c3c[nH]c4ccccc34)C(=O)NC2=O)c2ccccc21 | -122% | 21% | -10% | ? | / | 24µM*
Cc1cc(=O)n(CC(=O)N2CCCc3ccccc32)c2c1c(C)nn2-c1cccc(F)c1 | 16µM* | 10% | -14% | 4% | / | ?
CN(Cc1ccccc1)N=Nc1nc[nH]c1C(N)=O | ? | / | / | / | -4% | -9%
O=C(CCl)N1c2ccccc2OCC1c1ccccc1 (configuration not stated) | 2.3µM* | -5% | 26% | -27% | ? | 2.6µM*
CN(CC(=O)Nc1ccc(F)cc1)C(=O)Cn1cnc2ccc([N+](=O)[O-])cc2c1=O | 0% | 1% | -1% | 3% | -2% | -5%
CCn1cc(Cl)c(C(=O)Nc2c(C)nn(Cc3c(F)c(F)c(F)c(F)c3F)c2C)n1 | 15µM* | 2% | ? | 8% | 2% | ?
COC(=O)C[C@@H]1CC[C@H](NC(=O)c2cnccn2)[C@@H](CO)O1 | 4% | / | / | / | 6% | 2%
COc1cc(OC)c(S(=O)(=O)Nc2ccc(C(=O)O)cc2)cc1S(=O)(=O)Nc1ccc(C(=O)O)cc1 | 3% | 5% | -1% | 2% | -5% | -10%
COc1ccc(CN(CCC(c2ccccc2)c2ccco2)C(=O)c2ccco2)cc1 (configuration not stated) | ? | 4% | 3% | -23% | -8% | ?
CCOc1ccc(-c2cc(-c3nc(-c4ccc(C)cc4)no3)[nH]n2)cc1 | ? | 5% | 1% | 11% | / | ?
COc1ccc(CC(NC(C)=O)C(=O)NC2CCN(C(=O)C3CCCCC3)CC2)cc1OC (configuration not stated) | -11% | / | 0% | 3% | 0% | -1%
N#CC(c1ccc(Cl)cc1)c1ccc(Cl)nn1 (configuration not stated) | 2% | 4% | -13% | -1% | -9% | -25%
N#Cc1cccc(C(=O)C(=O)N2CCN(c3ccccc3)CC2)c1 | -22% | / | / | / | 0% | -23%
SMILES | DT40 TDP1 CPT | TDP1 block | KAT2A inh | VDR inh | PLK1 PBD inh | TDP1 cell noCPT
COc1ccc(-n2c(SCc3ccccc3F)nc3c([nH]c4ccccc43)c2=O)cc1OC | 26µM* | 1% | -11% | -9% | / | 16µM*
CC[C@H](C)NC(=O)c1ccc(Cn2c(=S)[nH]c3c([nH]c4ccc(OC)cc43)c2=O)cc1 | ? | -2% | 5% | 9% | -11% | 3%
S=C(NC1CCCC1)NN1CCOCC1 | 16% | 5% | -3% | 16% | -14% | 9%
O=C(Cn1cc([N+](=O)[O-])nc1[N+](=O)[O-])N1CCN(c2ccccc2)CC1 | 16µM* | 1% | 1% | 8% | -1% | ?
COc1ccc(C2=Cc3ccccc3C(CC(=O)C3CC3)N2c2ccc(-c3cc(OC)c(OC)c(OC)c3)cc2)cc1 (configuration not stated) | -11% | / | / | / | -8% | -6%
c1ccc(CCCCN2CCN=C2Nc2ccccc2)cc1 | ? | -4% | -3% | -6% | -8% | 16µM*
O=C(CSc1ncc(-c2ccccc2)[nH]1)Nc1cccc(Br)c1 | 23µM* | 10% | -10% | 0% | / | ?
COc1ccc(S(=O)(=O)NCC(c2cccs2)S(=O)(=O)c2ccc(C)cc2)cc1F (configuration not stated) | ? | 0% | -11% | 2% | / | 16µM*
CC(Cc1ccccn1)NC(=O)c1ccc(OC2CCN(CCc3ccccc3)CC2)cc1 (configuration not stated) | 18µM* | 2% | -12% | -6% | -12% | ?
CCC(C)(C)C1CCC(=NNC(=S)Nc2cccnc2)CC1 (configuration not stated) | ? | 8% | -3% | -1% | -3% | ?
Cc1cc2c(=Cc3ccc(N(C)C)cc3)c3ccccc3n2[n+]1C | 0.52µM* | / | / | -6% | 13% | 0.46µM*
O=c1cc(NC2CCCCC2)c2ccccc2o1 | ? | 1% | -5% | -10% | -3% | ?
CCOc1ccc(C(=O)c2cn(CC(=O)Nc3cc(OC)ccc3OC)c3cc(OC)c(OC)cc3c2=O)cc1 | 23µM* | 9% | -8% | -17% | / | 16µM*
CC(C)NCc1cc(Br)ccc1OCc1ccccc1 | ? | 5% | -1% | 13% | -6% | ?
COCCNC(=S)N/N=C(\C)c1ccccc1F | ? | 4% | -10% | -10% | -18% | ?
CC(NC(=O)COC(=O)CCN1C(=O)C2CC=CCC2C1=O)c1ccc(Br)cc1 (configuration not stated) | -13% | 0% | -1% | 12% | 1% | 10%
